Experimental data: the supplement of paper PMC10849652
Targets with a hit are over-represented here; the source holds about 7,900 in all. About 0.6% of all pairs of compound and target were hits. Values without a mark were called inactive.

How the values were obtained:
Assay in all cases: log2 fold change, soluble protein after heating vs DMSO (PISA); higher = thermal stabilisation; K562 cells, 10 uM, 30 min; active = over 0.2 and 3.5 SD of the protein, either way, in both replicates (recomputed)
[1] = compound: CC1=C(C=C(C=C1)NC(=O)C2=CC(=CC=C2)C(C)(C)C#N)NC3=CC4=C(C=C3)N=CN(C4=O)C
Outline: (§1)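 Thermal stability values are relative to control samples and come from duplicates. They are expressed as log2 fold changes. For measurement, K562 cells (2×10^6 cells/mL) received 10 μM compound for 30 min, and aliquots were heated for 3 min over 48°C-58°C, pooled, and extracted at 4°C in PBS with 0.5% NP-40. Soluble protein, the supernatant after 21,000xg for 90 min, was quantified by TMTpro 16plex LC-MS/MS with equalised channel sums.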

[2] = compound: CC1=C(C=C(C=C1)NC(=O)C2=CC(=CC=C2)N(C)C)NC(=O)C3=CC=C(C=C3)O
Outline: as §1

[3] = compound: CC1=CC=C(C=C1)SC2=C3C=C(SC3=CN=C2)C(=O)N
Outline: as §1

[4] = compound: CC1=NC(=CC=C1)C2=C(N=C(N2)C(C)(C)C)C3=CC4=NC=CN=C4C=C3
Outline: as §1

Nexturastat A = compound: CCCCN(Cc1ccc(C(=O)NO)cc1)C(=O)Nc1ccccc1 [Nexturastat A]
Outline: as §1

vemurafenib = compound: CCCS(=O)(=O)Nc1ccc(F)c(C(=O)c2c[nH]c3ncc(-c4ccc(Cl)cc4)cc23)c1F [vemurafenib]
Outline: as §1

[5] = compound: CCCS(=O)(=O)Nc1ccc(F)c(C(=O)c2c[nH]c3ncc(Cl)cc23)c1F
Outline: as §1

[6] = compound: CCCc1cc(C)[nH]c(=O)c1CNC(=O)c1cc(-c2ccnc(N3CCN(C)CC3)c2)cc2c1cnn2C(C)C
Outline: as §1

givinostat = compound: CCN(CC)Cc1ccc2cc(COC(=O)Nc3ccc(C(=O)NO)cc3)ccc2c1 [givinostat]
Outline: as §1

barasertib = compound: CCN(CCCOc1ccc2c(Nc3cc(CC(=O)Nc4cccc(F)c4)[nH]n3)ncnc2c1)CCOP(=O)(O)O [barasertib]
Outline: as §1

[7] = compound: CC[C@@H]1C(=O)N(C)c2cnc(Nc3ccc(C(=O)NC4CCN(C)CC4)cc3OC)nc2N1C1CCCC1
Outline: as §1

volasertib = compound: CC[C@@H]1C(=O)N(C)c2cnc(Nc3ccc(C(=O)N[C@H]4CC[C@H](N5CCN(CC6CC6)CC5)CC4)cc3OC)nc2N1C(C)C [volasertib]
Outline: as §1

[8] = compound: CC[C@H](C)N1C=C(C2=C(C=C(C=C21)C3=CN=C(C=C3)N4CCNCC4)C(=O)NCC5=C(C=C(NC5=O)C)C)C
Outline: as §1

epoxomicin = compound: CC[C@H](C)[C@@H](C(=O)N[C@@H]([C@@H](C)O)C(=O)N[C@@H](CC(C)C)C(=O)[C@]1(CO1)C)NC(=O)[C@H]([C@@H](C)CC)N(C)C(=O)C [epoxomicin]
Outline: as §1

[9] = compound: CCn1c(C(=O)N(C2CC2)C2CC2)cc2c3c(ncn3C)c(Nc3cc(C)n(C)n3)nc21
Outline: as §1

[10] = compound: CCn1cc(-c2ccnc3[nH]c(-c4cccc(CN(C)C)c4)cc23)c(-c2ccc(NC(=O)N(C)C)cc2)n1
Outline: as §1

[11] = compound: CN(C)CC(=O)Nc1ccc2[nH]c(=O)c3ccccc3c2c1
Outline: as §1

rosiglitazone = compound: CN(CCOC1=CC=C(C=C1)C[C@H]2C(=O)NC(=O)S2)C3=CC=CC=N3 (racemic) [rosiglitazone]
Outline: as §1

[12] = compound: CN1C2=C(C3=C1C(=O)N(N=C3)CC4=CC(=CC=C4)N)SC(=C2)S(=O)C
Outline: as §1

[13] = compound: CN1CCC(CNc2ccc3ncc(-c4cccc(OC(F)(F)F)c4)n3n2)CC1
Outline: as §1

Sequence of UniProt Q8TCT7 (Q8TCT7 whole entry, looked up): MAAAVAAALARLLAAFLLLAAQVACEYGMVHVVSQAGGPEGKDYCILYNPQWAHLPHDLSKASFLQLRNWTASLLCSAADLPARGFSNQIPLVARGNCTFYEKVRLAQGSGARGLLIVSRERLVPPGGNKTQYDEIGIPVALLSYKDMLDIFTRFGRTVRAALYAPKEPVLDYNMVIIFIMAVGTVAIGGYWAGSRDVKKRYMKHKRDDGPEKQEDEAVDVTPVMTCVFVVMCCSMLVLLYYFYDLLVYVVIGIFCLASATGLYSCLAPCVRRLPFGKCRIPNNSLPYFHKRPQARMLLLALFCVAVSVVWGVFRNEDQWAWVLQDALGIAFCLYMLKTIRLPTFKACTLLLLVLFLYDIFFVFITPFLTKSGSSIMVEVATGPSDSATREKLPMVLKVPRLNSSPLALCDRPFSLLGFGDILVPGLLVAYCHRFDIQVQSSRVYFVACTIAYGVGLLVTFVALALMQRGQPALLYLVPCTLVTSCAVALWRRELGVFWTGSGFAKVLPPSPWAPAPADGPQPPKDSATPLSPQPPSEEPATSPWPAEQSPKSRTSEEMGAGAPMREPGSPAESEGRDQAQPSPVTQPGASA
Sequence of UniProt Q6YHU6 (Q6YHU6 whole entry, looked up): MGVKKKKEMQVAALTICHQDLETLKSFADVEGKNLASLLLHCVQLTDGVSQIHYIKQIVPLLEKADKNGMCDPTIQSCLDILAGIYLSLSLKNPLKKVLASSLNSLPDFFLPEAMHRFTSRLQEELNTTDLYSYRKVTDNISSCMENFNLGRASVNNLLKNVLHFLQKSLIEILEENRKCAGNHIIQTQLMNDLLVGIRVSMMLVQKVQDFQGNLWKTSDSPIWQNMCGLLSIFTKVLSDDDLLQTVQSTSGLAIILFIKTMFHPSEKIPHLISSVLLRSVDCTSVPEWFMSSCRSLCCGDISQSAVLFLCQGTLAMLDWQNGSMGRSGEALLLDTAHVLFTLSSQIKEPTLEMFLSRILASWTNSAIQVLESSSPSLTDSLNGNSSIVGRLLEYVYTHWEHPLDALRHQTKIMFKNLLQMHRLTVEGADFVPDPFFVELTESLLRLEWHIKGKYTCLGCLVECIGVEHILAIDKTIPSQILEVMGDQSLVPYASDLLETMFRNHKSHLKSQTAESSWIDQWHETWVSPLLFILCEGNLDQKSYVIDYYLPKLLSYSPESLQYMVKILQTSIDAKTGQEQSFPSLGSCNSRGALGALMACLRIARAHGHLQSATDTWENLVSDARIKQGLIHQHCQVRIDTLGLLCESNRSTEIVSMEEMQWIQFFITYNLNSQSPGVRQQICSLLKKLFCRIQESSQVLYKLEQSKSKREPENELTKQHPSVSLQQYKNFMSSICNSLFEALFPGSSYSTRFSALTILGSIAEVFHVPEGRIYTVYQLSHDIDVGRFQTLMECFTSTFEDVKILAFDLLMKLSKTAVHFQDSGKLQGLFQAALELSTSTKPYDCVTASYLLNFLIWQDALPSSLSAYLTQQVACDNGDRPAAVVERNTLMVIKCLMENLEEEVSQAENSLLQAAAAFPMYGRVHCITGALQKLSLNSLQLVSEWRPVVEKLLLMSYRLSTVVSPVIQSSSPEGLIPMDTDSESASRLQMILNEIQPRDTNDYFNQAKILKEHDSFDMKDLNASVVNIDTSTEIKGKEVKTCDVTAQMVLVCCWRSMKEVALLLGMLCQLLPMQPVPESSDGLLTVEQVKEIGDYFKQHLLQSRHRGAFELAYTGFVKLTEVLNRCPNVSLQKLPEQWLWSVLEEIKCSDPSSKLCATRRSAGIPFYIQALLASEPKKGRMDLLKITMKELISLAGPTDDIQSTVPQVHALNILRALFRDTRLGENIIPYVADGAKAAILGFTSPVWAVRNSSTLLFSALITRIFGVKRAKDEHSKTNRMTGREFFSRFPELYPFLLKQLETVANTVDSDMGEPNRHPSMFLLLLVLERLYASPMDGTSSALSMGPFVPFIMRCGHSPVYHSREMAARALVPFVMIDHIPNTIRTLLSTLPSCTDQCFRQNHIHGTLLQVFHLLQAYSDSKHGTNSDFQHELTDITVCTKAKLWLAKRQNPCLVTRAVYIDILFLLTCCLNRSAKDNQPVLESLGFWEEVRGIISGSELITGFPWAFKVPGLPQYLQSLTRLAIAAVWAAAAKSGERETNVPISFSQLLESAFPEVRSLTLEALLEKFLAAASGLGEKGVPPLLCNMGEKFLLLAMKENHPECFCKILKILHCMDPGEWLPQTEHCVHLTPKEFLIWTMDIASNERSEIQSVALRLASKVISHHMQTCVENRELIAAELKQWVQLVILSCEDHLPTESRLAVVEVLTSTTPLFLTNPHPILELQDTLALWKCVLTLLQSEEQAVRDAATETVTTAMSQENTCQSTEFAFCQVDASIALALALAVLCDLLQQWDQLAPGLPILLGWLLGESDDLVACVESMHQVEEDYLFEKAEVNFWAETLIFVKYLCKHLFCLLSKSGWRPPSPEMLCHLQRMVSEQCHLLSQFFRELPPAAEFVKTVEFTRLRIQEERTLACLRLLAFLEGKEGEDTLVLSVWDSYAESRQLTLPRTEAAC
Sequence of UniProt Q96DI7 (Q96DI7 whole entry, looked up): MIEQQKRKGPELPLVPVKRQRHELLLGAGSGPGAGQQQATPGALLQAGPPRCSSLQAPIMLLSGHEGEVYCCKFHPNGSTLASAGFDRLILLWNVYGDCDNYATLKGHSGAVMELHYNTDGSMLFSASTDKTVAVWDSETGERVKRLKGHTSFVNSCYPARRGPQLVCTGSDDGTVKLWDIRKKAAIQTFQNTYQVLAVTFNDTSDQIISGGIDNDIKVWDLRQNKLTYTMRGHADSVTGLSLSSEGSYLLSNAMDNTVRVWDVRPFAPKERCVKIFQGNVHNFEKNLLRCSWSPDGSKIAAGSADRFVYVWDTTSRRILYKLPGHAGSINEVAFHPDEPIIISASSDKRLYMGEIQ
Sequence of UniProt Q9H5Q4 (Q9H5Q4 whole entry, looked up): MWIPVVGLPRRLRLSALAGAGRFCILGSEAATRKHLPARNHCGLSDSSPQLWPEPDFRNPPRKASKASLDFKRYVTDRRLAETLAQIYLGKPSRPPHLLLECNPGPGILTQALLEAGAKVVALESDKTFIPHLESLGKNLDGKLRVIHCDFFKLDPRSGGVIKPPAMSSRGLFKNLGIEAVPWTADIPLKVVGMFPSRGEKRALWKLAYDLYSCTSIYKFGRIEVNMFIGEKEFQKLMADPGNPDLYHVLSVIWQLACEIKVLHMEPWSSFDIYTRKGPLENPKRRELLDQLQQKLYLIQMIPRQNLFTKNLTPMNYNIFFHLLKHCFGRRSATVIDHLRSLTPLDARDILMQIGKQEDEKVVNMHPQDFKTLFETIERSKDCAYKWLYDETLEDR
Sequence of UniProt Q07157 (Q07157 whole entry, looked up): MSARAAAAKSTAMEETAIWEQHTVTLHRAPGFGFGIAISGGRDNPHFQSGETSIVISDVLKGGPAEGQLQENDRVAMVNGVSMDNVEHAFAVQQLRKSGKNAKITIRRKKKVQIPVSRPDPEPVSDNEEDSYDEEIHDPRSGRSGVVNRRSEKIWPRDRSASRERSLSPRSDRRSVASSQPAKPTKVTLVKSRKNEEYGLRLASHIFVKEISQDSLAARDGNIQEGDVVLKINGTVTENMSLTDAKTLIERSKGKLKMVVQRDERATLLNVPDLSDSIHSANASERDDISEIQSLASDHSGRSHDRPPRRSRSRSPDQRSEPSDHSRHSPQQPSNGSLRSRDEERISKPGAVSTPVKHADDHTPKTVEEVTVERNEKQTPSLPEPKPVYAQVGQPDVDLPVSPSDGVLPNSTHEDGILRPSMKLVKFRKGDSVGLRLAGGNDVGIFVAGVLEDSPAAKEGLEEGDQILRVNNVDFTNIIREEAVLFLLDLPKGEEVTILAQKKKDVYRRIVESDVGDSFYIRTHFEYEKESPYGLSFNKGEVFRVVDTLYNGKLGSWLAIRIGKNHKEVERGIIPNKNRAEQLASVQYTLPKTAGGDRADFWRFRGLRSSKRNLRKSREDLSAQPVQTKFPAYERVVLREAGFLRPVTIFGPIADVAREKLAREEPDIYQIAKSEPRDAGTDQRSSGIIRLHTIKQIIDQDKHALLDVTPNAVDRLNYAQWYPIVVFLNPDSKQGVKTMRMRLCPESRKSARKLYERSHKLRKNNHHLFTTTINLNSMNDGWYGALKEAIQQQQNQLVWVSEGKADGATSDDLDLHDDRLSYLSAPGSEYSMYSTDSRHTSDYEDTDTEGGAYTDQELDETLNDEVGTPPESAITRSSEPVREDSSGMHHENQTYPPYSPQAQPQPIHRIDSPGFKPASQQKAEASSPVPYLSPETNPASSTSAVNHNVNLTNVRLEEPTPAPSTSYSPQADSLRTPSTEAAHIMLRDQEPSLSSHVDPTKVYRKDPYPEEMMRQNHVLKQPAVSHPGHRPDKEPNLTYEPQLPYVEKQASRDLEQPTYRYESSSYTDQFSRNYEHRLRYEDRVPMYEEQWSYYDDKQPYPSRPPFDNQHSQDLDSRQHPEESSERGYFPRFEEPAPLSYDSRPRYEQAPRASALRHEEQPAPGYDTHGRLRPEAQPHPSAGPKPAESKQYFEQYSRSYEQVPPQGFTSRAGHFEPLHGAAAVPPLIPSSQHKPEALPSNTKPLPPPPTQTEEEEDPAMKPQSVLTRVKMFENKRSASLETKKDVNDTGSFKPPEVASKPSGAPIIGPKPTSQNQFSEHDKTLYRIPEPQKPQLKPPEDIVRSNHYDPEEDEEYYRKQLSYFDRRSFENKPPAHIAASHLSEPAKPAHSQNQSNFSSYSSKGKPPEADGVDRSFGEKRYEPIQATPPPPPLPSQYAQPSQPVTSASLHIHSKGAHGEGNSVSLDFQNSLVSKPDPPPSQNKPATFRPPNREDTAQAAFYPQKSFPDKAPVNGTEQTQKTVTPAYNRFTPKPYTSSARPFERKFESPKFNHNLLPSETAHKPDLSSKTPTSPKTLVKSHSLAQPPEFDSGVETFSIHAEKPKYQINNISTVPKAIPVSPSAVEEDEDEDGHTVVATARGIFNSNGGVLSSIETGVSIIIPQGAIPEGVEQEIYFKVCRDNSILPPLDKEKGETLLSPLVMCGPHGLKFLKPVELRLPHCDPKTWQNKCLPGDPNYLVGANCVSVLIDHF

Target	log2 fold change [1]	log2 fold change [2]	log2 fold change [3]	log2 fold change [4]	log2 fold change (Nexturastat A)	log2 fold change (vemurafenib)	log2 fold change [5]	log2 fold change [6]	log2 fold change (givinostat)	log2 fold change (barasertib)	log2 fold change [7]	log2 fold change (volasertib)	log2 fold change [8]	log2 fold change (epoxomicin)	log2 fold change [9]	log2 fold change [10]	log2 fold change [11]	log2 fold change (rosiglitazone)	log2 fold change [12]	log2 fold change [13]
SLC27A4 (UniProt Q6P1M0)	-0.074	-0.072	0.011	-0.096	-0.014	-0.039	-0.031	-0.017	0.021	0.056	-0.048	-0.473 (active)	0.03	-0.064	-0.014	-0.036	0.04	0.066	-0.051	-0.158
SORT1 (UniProt Q99523)	-0.042	0.013	-0.006	-0.012	-0.038	-0.003	-0.008	-0.072	-0.003	0.015	-0.984 (active)	-1.34 (active)	-0.013	0.032	-0.028	0.007	0.003	0.008	-0.028	-0.582 (active)
SP3 (UniProt Q02447)	-0.008	-0.126	-0.041	-0.058	-0.003	-0.038	0.012	-0.052	-0.219	0.011	0.03	0.104	-0.019	-0.194	0.025	0.068	-0.074	-0.062	0.058	0.028
SSR3 isoform 2 (UniProt Q9UNL2)	-0.032	0.123	-0.014	0.022	-0.103	0.11	-0.011	-0.075	-0.042	0.017	0.05	0.059	-0.075	-0.054	0.062	-0.069	0.087	-0.002	0.056	0.195
TJP1 (UniProt Q07157)	0.03	-0.039	0.011	-0.012	-0.005	0.041	0.065	-0.021	0.102	0.033	-0.023	-0.166	0.022	0.007	-0.023	-0.052	0.012	0.019	0	-0.071
SLC7A6OS (UniProt Q96CW6)	-0.065	-0.033	-0.042	-0.075	-0.031	-0.015	0.013	-0.025	0.017	0.01	-0.027	-0.084	-0.042	0.01	-0.07	-0.038	0.004	-0.06	-0.05	0.055
TM9SF2 (UniProt Q99805)	0.056	-0.009	-0.005	-0.001	-0.039	-0.03	0.018	-0.004	-0.019	0.035	-0.57 (active)	-0.621 (active)	-0.008	-0.034	0.033	-0.017	0.018	-0.052	-0.01	-0.182
SNRNP40 (UniProt Q96DI7)	0.01	0.001	-0.06	-0.023	0	-0.027	-0.046	-0.037	-0.035	-0.04	0.067	0.059	0.026	-0.05	-0.018	-0.033	-0.012	-0.001	-0.029	0.261 (active)
TK1 (UniProt P04183)	-0.035	0.001	0.01	-0.004	0.014	0.003	-0.012	-0.095	0.011	0.011	0.039	0.062	-0.039	0.084	-0.015	0.001	-0.009	0	-0.075	-0.046
THADA (UniProt Q6YHU6)	0.03	-0.038	0.019	-0.01	-0.021	0.038	0.06	0.039	-0.006	0.07	-0.003	-0.017	0.011	-0.007	0	0.057	0.051	0.076	-0.019	-0.146
SLC25A38 (UniProt Q96DW6)	0.075	-0.011	-0.047	0.076	-0.012	-0.059	-0.019	-0.145	-0.004	0.014	0.013	0.009	-0.002	-0.025	0.048	0	-0.02	-0.028	-0.017	-0.048
SPPL2B (UniProt Q8TCT7)	-0.097	0.004	0.089	0.041	0.029	-0.05	-0.018	0.021	0.048	0	0.039	0	-0.003	-0.076	-0.004	0.028	0.035	-0.022	0.033	-0.228
STAT5A (UniProt P42229)	-0.033	-0.113	0.072	0.011	-0.009	0.067	0.067	0.141	0.156	0.096	-0.225	-0.633 (active)	0.121	0.072	-0.072	0.041	0.074	0.056	-0.005	-0.109
TFB2M (UniProt Q9H5Q4)	-0.017	0	0.008	0.086	-0.077	0.035	0.073	-0.058	0.017	0.048	-0.096	-0.326 (active)	0.049	0.071	0	-0.002	0.031	0.042	-0.049	-0.179
TBC1D24 (UniProt Q9ULP9)	-0.018	-0.012	0.005	0.006	-0.024	0.019	0.046	-0.033	0.005	-0.019	0.025	-0.028	0.05	-0.011	-0.006	-0.175	0.018	0.075	-0.067	-0.236
THYN1 (UniProt Q9P016)	0.008	0.013	0.003	0.056	-0.022	-0.004	-0.004	0.003	-0.135	0.008	0.059	0.09	0.048	0.016	0.072	-0.04	-0.004	0.001	-0.09	0.09
